# Data reported in PubChem BioAssay AID504832 (National Center for Advancing Translational Sciences (NCATS), 2011).
# The whole screen tested about 310,000 compounds, of which about 18,000 (5.8%) were called active. Roughly 22% stayed inconclusive and do not appear here. The sample holds actives, similar compounds and a random draw of the others, so the mix is not that of the screen. Unmarked numbers belong to inactive results. The call rests on the fitted dose curve; in most records, active means well fitted inhibition curve with a large enough effect; inconclusive means small, poorly fitted or top-dose-only effect, or another doubt; inactive means no such curve, though single readings can be large or run the other way.
# Test: Primary qHTS for delayed death inhibitors of the malarial parasite plastid, 48 hour incubation
# Conditions: P. falciparum luciferase growth in erythrocytes; series mostly up to 28.7 µM; activity change, negative = inhibition: at the top concentration
# How it was run: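 First compound was added to culture medium, then infected red cells at 0.1% parasitemia and 2% hematocrit (final). After incubation at 37 C under 5% CO2, luciferase detection reagent was dispensed and light output recorded.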
# On the % scale 0 is the no-effect control and ±100 the full control effect; potency means the concentration at half of the fitted maximal effect.
SMILES,"activity change, negative = inhibition",Potency
CCOc1ccc(S(=O)(=O)N2CCN(C(=S)NCC3CCCO3)CC2)cc1 (stereo unspecified),,5.22 µM (active)
COc1ccc2[nH]c(C)c(CCN(Cc3cccs3)C(=S)Nc3ccccc3OC)c2c1,,11.7 µM (active)
COc1ccc(/C=N/NC(=O)C2CC2)c(OC)c1OC,22.7%,
Cn1c(SCC(=O)N2CCCCC2)nc2c(c1=O)SCC2,-1.34%,
CCCC[C@H]1COCCS(=O)(=O)N1Cc1cccc(Cl)c1,0%,
CCOc1ncccc1C(=O)OCC(=O)NC1CC1,18.9%,
Cc1ccc(S(=O)(=O)N2CCC(C)CC2)cc1C(=O)NCc1ccccn1,7.37%,
CSc1ccccc1C(=O)OCC(=O)N1CCN(C(C)=O)CC1,-3.5%,
Cc1ccc(C(=O)c2ccc(N3CCN(C)CC3)c([N+](=O)[O-])c2)cc1,1.89%,
COc1cccc(N(C(=O)c2ccn[nH]2)C2(C(=O)Nc3c(C)cccc3C)CCCCC2)c1,,9.28 µM (active)
CC(=O)c1ccc(N2CCN(CC(O)c3ccccc3)CC2)cc1 (stereo unspecified),16.4%,
CC(OC(=O)Cc1ccc(F)cc1)C(=O)N1CCc2ccccc21 (stereo unspecified),-0.0345%,
CC(OC(=O)c1ccccc1NCCO)C(=O)Nc1ccnn1C(C)C (stereo unspecified),-26.5%,
CCOC(=O)C1CCN(C(=O)C2CCN(S(=O)(=O)c3c(C)noc3C)CC2)CC1,-3.05%,
COc1ccc(OC)c(C2C3=C(N=c4s/c(=C\c5cccc(O)c5)c(=O)n42)c2ccccc2CC3)c1 (stereo unspecified),,5.86 µM (active)
Cc1ccc(NC(=O)NNC(=O)c2sccc2-n2cccc2)cc1,3.25%,
CCCc1cc(=O)oc2c(C)c(OCC(=O)Nc3ccccn3)ccc12,-9.35%,
Cc1ccn2c(=O)c(C(=O)NCCC3=CCCCC3)c(O)nc2c1,-26.9%,
CCS(=O)(=O)Nc1ccc(C(=O)NCCSc2ccccc2)cc1,0%,
CCCCn1c(N)c(N(CCOC)C(=O)c2sc3ccccc3c2Cl)c(=O)[nH]c1=O,4.94%,
Cc1ccc(C(c2nnnn2C(C)(C)C)N2CCc3ccccc3C2)cc1 (stereo unspecified),3.97%,
CCN(CC)S(=O)(=O)c1cc(C(=O)Nc2cc(S(=O)(=O)N3CCOCC3)ccc2N2CCCC2)ccc1F,,7.38 µM (active)
CC(C)NC(=O)COCc1cc(-c2ccc3c(c2)OCO3)on1,41.4%,
O=C(CCS(=O)(=O)c1ccc2c(c1)NC(=O)CS2)NCc1ccccc1Cl,4.89%,
COc1cc(NC(=O)C2CC(c3ccccc3O)=NO2)c(OC)cc1Cl (stereo unspecified),-5.06%,
O=C(CCCn1c(=O)[nH]c2cc(Cl)ccc2c1=O)NCCN1CCN(c2ccccc2)CC1,6.68%,

SMILES,"activity change, negative = inhibition",Potency
O=C(COC(=O)c1cnccn1)Nc1ccc(Cl)cc1C(F)(F)F,13.7%,
Cc1ccc(NC(=O)Cn2nnc(C(=O)NCc3ccco3)c2N)c(C)c1,18.9%,
O=C(CN(c1cc(C(F)(F)F)ccc1Cl)S(=O)(=O)c1ccccc1)NCc1cccnc1,-14%,
CCN(C(=O)COC(=O)c1cc(S(=O)(=O)N2CCc3ccccc32)ccc1OC)C1CCS(=O)(=O)C1 (stereo unspecified),-11.5%,
Cc1cc(CNC(=O)c2cccc([N+](=O)[O-])c2)c2ccccc2n1,36.5%,
COc1ccccc1C(=O)COC(=O)CSCC(=O)Nc1cc(C)on1,37.2%,
CC(=O)N1CCN(C(=O)c2cc(-c3ccc(C)o3)nc3ccccc23)CC1,14.6%,
Cc1ccc(S(=O)(=O)N(CC(=O)NCCSC2CCCCC2)c2ccccc2F)cc1,,4.65 µM (active)
COC(=O)c1ccc(COc2ccc(C#N)cc2)o1,7.42%,
CCCOc1cccc(C(=O)Nc2ccccc2C(=O)N2CCN(C)CC2)c1,30.4%,
CC(C)=CCc1c(O)c(CC=C(C)C)c2occ(-c3ccc(O)cc3)c(=O)c2c1O,,2.94 µM (active)
CCc1ccc(NC(=O)CS(=O)CC(=O)N2CCN(c3ccccc3F)CC2)cc1 (stereo unspecified),0.939%,
COCCOC1CCN(C(=O)c2ccc(OC)c(OC3CCN(C(C)C)CC3)c2)CC1,10.5%,
CCOC(=O)c1c(C)nc(-c2ccccc2)nc1NC(=O)C(C)C,176%,
COc1ccc(-c2cn(-c3ccc(C)cc3)c(=O)n2CC(=O)Nc2ccc(OC)c(OC)c2)cc1,,14.7 µM (active)
COc1cccc(/C=C/C(=O)OCC(=O)N2CCN(c3ccccc3)CC2)c1,-22.5%,
O=C(CSc1nn(-c2ccc(F)cc2)c(=S)s1)NC1CCS(=O)(=O)C1 (stereo unspecified),-19.4%,
Cc1ccc(S(=O)(=O)Cn2nnnc2CN2CCN(Cc3ccc4c(c3)OCO4)CC2)cc1,-13.9%,
CCn1c(SCC(=O)NCc2ccco2)nnc1-c1ccc(N)cc1,19.4%,
Cc1onc(-c2c(Cl)cccc2Cl)c1C(=O)NNC(=O)c1c(-c2c(Cl)cccc2Cl)noc1C,,8.28 µM (active)
O=c1onc(-c2c(F)cccc2F)n1-c1ccccc1Cl,4.36% [at 0.00184 µM],
COc1cc(CC(=O)N2CCC(n3nccc3NC(=O)C3CC3)CC2)cc(OC)c1OC,41.4%,
CN1CCN(c2nc(Nc3ccc(O)cc3)nc3ccccc23)CC1,,2.94 µM (active)
C=CCNC(=O)COc1coc(CN2CCN(Cc3ccccc3)CC2)cc1=O,10.4%,
CCc1cccc(NC(=O)COC(=O)c2cc(=O)c3ccccc3o2)c1,22.4%,
